Screens from PubChem.
Compounds with a hit are over-represented: about 11% of the library has one in this group of screens.
G9a inh: G9a (human) methyltransferase inhibition; G9a H3K9 monomethylation, AlphaScreen, 2 h; Potency, µM (titrated, usually from 102 µM), most hits filed as inhibitors; 350,000 tested, 8.8% active; AID 504332; also: nearly all actives have a fitted effect of over 75% in size
Target sequence (Q96KQ7 913-1193 limits assumed): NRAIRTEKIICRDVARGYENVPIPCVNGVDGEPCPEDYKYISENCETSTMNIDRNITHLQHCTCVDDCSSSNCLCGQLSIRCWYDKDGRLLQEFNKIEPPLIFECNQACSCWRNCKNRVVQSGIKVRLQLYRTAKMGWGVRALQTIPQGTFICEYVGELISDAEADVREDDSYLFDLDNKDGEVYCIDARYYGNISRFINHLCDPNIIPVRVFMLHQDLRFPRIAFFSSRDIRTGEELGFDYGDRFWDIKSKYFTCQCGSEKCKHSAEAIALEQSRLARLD
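Methyltransferase reactions run at room temperature for 2 h (20 nM enzyme, 500 nM biotin-H3K9 peptide, 20 uM SAM) after a 15 min compound preincubation; product detected by AlphaScreen beads and anti-H3K9me1 antibody.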
Tau fibril FP: blocks human tau fibril formation measured by polarization; 280,000 tested, 0.39% active; K18 P301L tau heparin fibrillization, Alexa594 FP, 6 h; Potency, µM (top dose mostly 57.7 µM), hits mostly inhibitors; also: nearly all actives have a fitted effect of over 55% in size
Target sequence (P10636 561-689 P618L limits assumed): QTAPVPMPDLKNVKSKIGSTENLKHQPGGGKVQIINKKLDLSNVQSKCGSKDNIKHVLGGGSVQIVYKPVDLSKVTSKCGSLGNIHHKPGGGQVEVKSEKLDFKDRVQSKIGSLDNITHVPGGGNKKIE
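K18 P301L tau (15 uM unlabeled/0.24 uM Alexa 594-labeled, final) + compound + heparin 20 uM final; 100 mM NaOAc pH 7; 6 hr 37 C; ThT 30 uM final added, 1 hr RT; FP ex 555/em 632 nm.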
Sfp inh: blocks B. subtilis Sfp PPTase activity; Biochemical Sfp PPTase activity, qHTS; AID 1490; Potency, µM, most hits filed as inhibitors; 310,000 tested, 3.5% active;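 also: the enzyme is Sfp with the accession as filed and its product quenches rhodamine fluorescence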
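Buffer: 50 mM Hepes-Na pH 7.6, 10 mM MgCl2, 0.01% Nonidet P-40, 0.01% BSA. Enzyme 15 nM, pre-exposed to compound 15 min; substrates then added and fluorescence change tracked over 30 min.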
Tau ThT inhib: blocks human tau fibril formation measured by thioflavin T; recombinant tau K18 P301L, heparin-induced fibrillization, ThT fluorescence; Potency, µM (doses to about 57.4 µM), hits mostly inhibitors; 270,000 tested, 2.1% active; also: nearly all actives have a fitted effect of over 55% in size
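Fibril formation assay: tau K18 P301L at 15 uM with trace Alexa 594 label, heparin inducer 20 uM, pH 7 sodium acetate buffer, 37 C for 6 hr; endpoint ThT signal.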
Coupling enz: inhibits coupling enzyme system, counter-screen for aldolase hits; coupling enzyme system counterscreen, AmpLite Red fluorescence; activity change, negative = inhibition, % at 58.2 µM, hits read low; 290,000 tested, 0.67% active; AID 2472; in the data active = activity change below about -30%
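Fluorescence at 525 nm excitation and 598 nm emission measured inhibition of the coupled detection system without aldolase. Compounds (at 57.5 uM final) were preincubated 10 min at room temperature with coupling enzyme reagent before a 20 min substrate/AmpLite Red step.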
Tau fluor cs: counter-screen for tau fibril formation inhibitors; tau K18 P301L Alexa594 fluorescence, heparin fibrillization; Potency, µM (doses to about 57.7 µM); 280,000 tested, 0.93% active; AID 1463; also: nearly all actives have a fitted effect of over 55% in size
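Human tau K18 P301L (15 uM unlabeled, 0.24 uM Alexa 594-labeled) in 100 mM sodium acetate pH 7 with 20 uM heparin, 6 hr at 37 C. ThT 30 uM added, 1 hr ambient; Alexa 594 FP and total fluorescence read at 555/632 nm.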
Hits are given with their value; ! = a repeat was not active; [ ] = remark or other dose. Unless noted, calls follow the shape of the dose curve; as a rule, active = well fitted curve in the direction sought with a large enough effect; inconclusive = small, poorly fitted or top-dose-only effect, or another doubt; inactive = no such curve, though single readings can be large; an effect the other way counts as inactive or inconclusive.

Cc1ccc(Cl)cc1NC(=O)CSC(N)=O was read as G9a inh inactive[12.7 µM], Tau fibril FP inconclusive, Sfp inh inconclusive, Tau ThT inhib 32µM, Coupling enz inactive and Tau fluor cs inactive.
`COc1ccc(OC)c(NC(=O)C2CCN(Cc3cnn(-c4ccccc4)c3-n3cccc3)CC2)c1` gave G9a inh 45µM, Tau fibril FP inactive, Sfp inh inactive, Tau ThT inhib inactive, Coupling enz inactive and Tau fluor cs inactive.
Screening CC1=NN(c2nc(-c3ccc(C)cc3)cs2)C(=O)C1N=Nc1cccc(C)c1 (centres undefined) returned G9a inh inconclusive, Tau fibril FP inconclusive, Sfp inh inactive, Tau ThT inhib 2µM, Coupling enz inactive and Tau fluor cs inactive.
Screening CCOc1cc(/C=C2\CCCc3c2nc2ccccc2c3C(=O)O)ccc1OC returned G9a inh inconclusive, Sfp inh 10µM and Coupling enz inactive.
Cc1ccc(/C=C/C(=O)c2ccccc2)cc1 was read as G9a inh inactive[12.7 µM], Tau fibril FP inconclusive, Sfp inh inactive, Tau ThT inhib inconclusive, Coupling enz inactive and Tau fluor cs inactive.
For COc1cccc(C2CC(=O)NC(SC)=C2C#N)c1 (centres undefined) the results were G9a inh inconclusive, Tau fibril FP inactive, Sfp inh inactive, Tau ThT inhib inactive, Coupling enz inactive and Tau fluor cs inactive.
CC(SC1=Nc2ccccc2C2CC=NN12)C(=O)NC1(C#N)CCCCC1 (centres undefined) was read as G9a inh inactive[0.501 µM].
For COc1ccc(N2CC(NC(=O)C3CCCCC3)CC2=O)cc1 (centres undefined) the results were G9a inh inactive, Tau fibril FP inactive, Tau ThT inhib inactive and Tau fluor cs inactive.
For Cc1cc(C)nc(Nc2nc(-c3ccccc3)cs2)n1 the results were Sfp inh inactive and Coupling enz inactive.
`COc1ccc([N+](=O)[O-])cc1NS(=O)(=O)c1cc(C(=O)NCc2cccnc2)ccc1Cl` gave G9a inh inactive[2.33 µM].
`Cc1cc(-c2csc(NC(=O)c3ccccc3C(F)(F)F)n2)c(C)n1Cc1ccccc1` gave G9a inh 45µM, Tau fibril FP inactive, Sfp inh inactive, Tau ThT inhib inactive, Coupling enz inactive and Tau fluor cs inactive.
Screening CCOC(=O)c1cc(-c2ccccc2)n(CC(=O)Nc2ccc(CC)cc2)c1C returned G9a inh inactive, Tau fibril FP inactive, Tau ThT inhib inactive and Tau fluor cs inactive.
`S=C(N=Nc1ccccc1)NNc1ccccc1` gave G9a inh 10µM, Tau fibril FP inconclusive, Sfp inh inactive, Tau ThT inhib 25µM, Coupling enz inactive and Tau fluor cs 20µM[quencher].
`O=C(Nc1cccs1)N1CCN(c2ncccn2)CC1` gave G9a inh 40µM, Sfp inh inactive and Coupling enz inactive.
`O=C(c1nc2ccc(Cl)cn2c1CN1CCC[C@H]1CO)N1CCCCCCC1` gave G9a inh inconclusive and Sfp inh inactive.
`CCCCN1CCc2[nH]c(=S)[nH]c(=O)c2C1` gave G9a inh 35µM, Tau fibril FP inactive, Sfp inh inconclusive, Tau ThT inhib inactive, Coupling enz inactive and Tau fluor cs inactive.
Screening Cc1ccc(NC(=O)c2cc3ccccc3o2)nc1 returned G9a inh inactive.
COc1cc2c(cc1NC(=S)Nc1cccc(C(F)(F)F)c1)oc1ccccc12 was read as G9a inh inactive, Tau fibril FP inconclusive, Sfp inh inactive, Tau ThT inhib inconclusive, Coupling enz inactive and Tau fluor cs 13µM[quencher].
Screening CCCN1Cc2cccc(C(=O)Nc3ccccc3F)c2C1=O returned G9a inh inactive, Tau fibril FP inactive, Tau ThT inhib inactive and Tau fluor cs inactive.
